Rows were chosen to be rich in hits. Some 2.1% of all compounds tested hit in one or more screens of this group.
Gli-Sufu block – Gli-Sufu pathway antagonism; actives 0.74% (n = 340,000); Sufu-KO-LIGHT fibroblasts, Gli luciferase reporter luminescence; inhibition, % at 5 µM;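 active = inhibition above about 55%, limit read from the data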;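 note: 0% = DMSO-treated cells and 100% = wells with medium but no cells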
NR2F2 inh – NR2F2 (human) inhibition, primary screen; P24468; HEK293T NGFI-A luciferase reporter, luminescence; inhibition, % at 8.6 µM; actives 0.7% (n = 370,000);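 active = inhibition above a per-plate cutoff, mean inhibition of test wells between control levels plus 3 SD, cut at about 38% in these data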;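 note: cells cotransfected with COUP-TFII expression vector driving the NGFI-A reporter; 0% = median of COUP-TF2 test wells and 100% = reporter-only cells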
Target sequence (P24468 whole entry, looked up): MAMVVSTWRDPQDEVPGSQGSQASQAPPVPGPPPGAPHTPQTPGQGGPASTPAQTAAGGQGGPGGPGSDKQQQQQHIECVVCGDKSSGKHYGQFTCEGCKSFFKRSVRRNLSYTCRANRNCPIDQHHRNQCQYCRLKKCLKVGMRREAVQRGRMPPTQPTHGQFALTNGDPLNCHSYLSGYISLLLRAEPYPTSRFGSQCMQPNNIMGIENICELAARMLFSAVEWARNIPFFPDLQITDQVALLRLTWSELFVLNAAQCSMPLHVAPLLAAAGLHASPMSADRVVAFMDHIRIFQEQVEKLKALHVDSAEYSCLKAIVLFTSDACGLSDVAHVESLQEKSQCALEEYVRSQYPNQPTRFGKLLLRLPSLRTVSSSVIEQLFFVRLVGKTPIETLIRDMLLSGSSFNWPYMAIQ
GalR3 antag – blocks the human galanin receptor 3; HEK293 GalR3-CNG cAMP membrane potential fluorescence; galR3 body fused to GalR1 C-terminus; inhibition, % at 3 µM; actives 0.44% (n = 360,000);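 active = inhibition above the screen-wide average plus 3 SD, cut at about 13% in these data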;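 note: forskolin and galanin both at EC90 stimulate the cells; cAMP rise reported by CNG channel membrane potential dye signal; 0% = forskolin plus galanin with DMSO and 100% = forskolin alone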
aDG glyco up – increases alpha dystroglycan glycosylation; Pro5-aDG cells, alpha-DG glycosylation AlphaScreen (IIH6); 0% Pro5, 100% B10-LARGE cell signal; activation, % at 10 µM; actives 0.22% (n = 360,000);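 active = activation of at least 8% versus controls, or a plate z-score of at least 8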;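 note: Pro5 are CHO cells carrying HIG-tagged alpha-DG that lacks glycosylation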
Env fusion inh – HIV envelope-mediated fusion inhibition. HeLa-JRFL Env/CEM21 cell fusion, luciferase. inhibition, % at 12.3 µM. actives 1.1% (n = 360,000);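 active = mean replicate inhibition score of at least 50 and every replicate individually at or above 50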;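 note: 0% = plate neutral controls and 100% = maraviroc near 300 nM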
aDG conf – alpha-DG glycosylation activation, confirmation; AID 651671; Pro5-aDG cells, IIH6 AlphaLISA; scaled to LARGE-overexpressing B10 cells as 100%; actives 17% (n = 600); shares compounds with aDG glyco up; activation, % at 10 µM (by protocol);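 active = activation of at least 7% in one or more replicates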;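 note: cells exposed to compound for two days before detection; 0% = DMSO-treated Pro5 cells and 100% = DMSO-treated B10-LARGE cells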
* = called active by the depositor; [ ] = dose if it differs, or a comment.

Results for O=C(COC(=O)c1cccc(Br)c1)NCCNC(=O)COC(=O)c1cccc(Br)c1 ?
Gli-Sufu block: 6; NR2F2 inh: 13; GalR3 antag: -2; aDG glyco up: 7.4*; Env fusion inh: -8; aDG conf: 0

What do the screens show for `Cc1cccc(Cc2c(C)nc3c(C(=O)N4CCN(Cc5ccc6c(c5)OCO6)CC4)cnn3c2C)c1`?
Gli-Sufu block: 10; NR2F2 inh: 22; GalR3 antag: -5; aDG glyco up: 0; Env fusion inh: 36

How did C[C@@H]1CCCCO[C@@H](CN(C)C(=O)C2CCCCC2)[C@H](C)CN([C@@H](C)CO)C(=O)c2cc(NC(=O)C3CCCCC3)ccc2O1 do in these assays?
Env fusion inh: 8[16.7 µM]

Results for Cc1ccc(S(=O)(=O)N(C)C)cc1NC(=O)COC(=O)Cc1ccccc1F ?
Gli-Sufu block: -13; NR2F2 inh: -6; GalR3 antag: -1; aDG glyco up: 11*; aDG conf: 0

What do the screens show for `CCOC(=O)N/N=C\c1ccc([N+](=O)[O-])s1`?
Gli-Sufu block: -7; NR2F2 inh: 2; GalR3 antag: -7; aDG glyco up: 6.5*; Env fusion inh: 0; aDG conf: 4.7*

What do the screens show for `NC(=NC(=O)c1ccc(OC(F)(F)F)cc1)c1ccc(C(F)(F)F)cn1`?
Gli-Sufu block: -5; NR2F2 inh: -3; GalR3 antag: -1; aDG glyco up: 3.8*; Env fusion inh: 6; aDG conf: 0

How did C/C(=N\Nc1ncc(Cl)cc1Cl)c1ccc2c(c1)OCO2 do in these assays?
Gli-Sufu block: -45; NR2F2 inh: -23; GalR3 antag: 0; aDG glyco up: 13*; Env fusion inh: -22; aDG conf: -1

What do the screens show for `CSCCC(Nc1ncnc2ccc(Br)cc12)C(=O)O` (configuration not stated)?
Gli-Sufu block: -5; NR2F2 inh: 19; GalR3 antag: -1; aDG glyco up: 0; Env fusion inh: 5

Results for O=C(NCCN1CCOCC1)c1ccc(Cl)c(S(=O)(=O)N2CCCCCC2)c1 ?
Gli-Sufu block: -1; NR2F2 inh: 19; GalR3 antag: -2; aDG glyco up: 4.7*; aDG conf: -1

What do the screens show for `O=C1C2C3CCC(C3)C2C(=O)N1c1ccc(OS(=O)(=O)c2ccccc2)cc1` (configuration not stated)?
Gli-Sufu block: -78; NR2F2 inh: -13; GalR3 antag: -2; aDG glyco up: 2.8*; Env fusion inh: -34; aDG conf: -1

Results for Cc1ccc(S(=O)(=O)Nc2ccc3c(c2)C(=O)N([C@@H](C)CO)C[C@@H](C)[C@H](CN(C)S(=O)(=O)c2cn(C)cn2)O3)cc1 ?
Env fusion inh: 13[16.7 µM]

Results for CCOc1ccc(-c2nc3n(c(=O)c2C#N)CCS3)cc1 ?
Gli-Sufu block: -1; NR2F2 inh: -6; GalR3 antag: 2; aDG glyco up: 0; Env fusion inh: 8

Results for C[C@H](CO)N1C[C@H](C)[C@H](CN(C)Cc2ccc3c(c2)OCO3)Oc2ccc(NC(=O)NC3CCCCC3)cc2C1=O ?
Env fusion inh: 2[16.7 µM]

Results for COC(=O)[C@]12C[C@H](CC(=O)N3CCCC3)C(=O)N(CCC3=CCCCC3)C1=C[C@H](C1CCCC1)O[C@@H]2C ?
NR2F2 inh: 3

How did CN(CC(=O)NCCc1ccc(S(N)(=O)=O)cc1)CC(=O)Nc1ccccc1Cl do in these assays?
Gli-Sufu block: 45; NR2F2 inh: 3; GalR3 antag: 3; aDG glyco up: 0

Results for N#Cc1ccc(-c2nc3c4ccccc4ccn3c2CC2CCCCC2)cc1 ?
NR2F2 inh: -26; GalR3 antag: -4; aDG glyco up: 22*; Env fusion inh: -20; aDG conf: 7.2*

How did CC[N+](C)(CC)CC(O)COCC1COc2ccccc2O1 (configuration not stated) do in these assays?
Gli-Sufu block: -11; NR2F2 inh: 17; GalR3 antag: -1; aDG glyco up: 4.6*; Env fusion inh: -11; aDG conf: -1

Results for CC[C@]1(C(=O)OC)[C@H]2C(=O)N(C)C(=O)[C@H]2[C@H]2CN=C(SCc3ccc(C(=O)OC)cc3)N21 ?
Gli-Sufu block: -1; NR2F2 inh: -3; GalR3 antag: -4; aDG glyco up: 5.9*; Env fusion inh: 8; aDG conf: 1

How did C[C@@H]1CN([C@@H](C)CO)S(=O)(=O)c2ccc(Br)cc2O[C@H]1CN(C)Cc1ccccc1 do in these assays?
Env fusion inh: 39[16.7 µM]

Results for C[C@H]1CN([C@@H](C)CO)C(=O)c2cc(-c3ccccc3F)cnc2O[C@@H]1CN(C)C(=O)C1CCC1 ?
Env fusion inh: 6[16.7 µM]

How did Cc1cc(C)cc(NC(=O)C2CCCN(S(=O)(=O)c3c(C)noc3C)C2)c1 (configuration not stated) do in these assays?
Gli-Sufu block: -1; NR2F2 inh: 8; GalR3 antag: -2; aDG glyco up: 3.1*; Env fusion inh: 1; aDG conf: 0

What do the screens show for `O=C(CNC(=O)c1ccccc1)N/N=C/c1ccc([N+](=O)[O-])s1`?
Gli-Sufu block: 10; NR2F2 inh: -12; GalR3 antag: -4; aDG glyco up: 12*; Env fusion inh: 5; aDG conf: 5.5*

What do the screens show for `O=C(O)c1cccc(NC(=O)c2ccccc2)c1`?
Gli-Sufu block: -26; NR2F2 inh: -8; GalR3 antag: -5; aDG glyco up: 0; Env fusion inh: 4

What do the screens show for `O=C(/C=C/c1ccc(S(=O)(=O)N2CCOCC2)cc1)Nc1ccc(F)c(F)c1F`?
Gli-Sufu block: 10; NR2F2 inh: 15; GalR3 antag: -7; aDG glyco up: 0; Env fusion inh: -6

What do the screens show for `CCOC(=O)C1CCCN(C(=O)Cn2nc(C)c3c(C)n(-c4ccccc4)nc3c2=O)C1` (configuration not stated)?
Gli-Sufu block: 19; NR2F2 inh: 0; GalR3 antag: 4; aDG glyco up: 9.8*; Env fusion inh: 1; aDG conf: 1

Results for C[C@H](CO)N1C[C@H](C)[C@H](CN(C)C(=O)c2ccccn2)Oc2cc(C3=CCCC3)ccc2S1(=O)=O ?
Env fusion inh: 9[16.7 µM]

What do the screens show for `COCC(C)N=C1NN=C(c2cc(C)n(Cc3ccccc3Cl)c2C)CS1` (configuration not stated)?
Gli-Sufu block: 11; NR2F2 inh: 9; GalR3 antag: -2; aDG glyco up: 5.6*; Env fusion inh: -10; aDG conf: 0

How did Cc1ccc(NC(=O)CSc2nc3c(c(=O)[nH]2)CCC3)c(C)c1 do in these assays?
Gli-Sufu block: -9; NR2F2 inh: 5; GalR3 antag: -8; aDG glyco up: 7.4*; Env fusion inh: 0; aDG conf: 2

Results for Cc1noc(/C=C/N(C)C)c1S(=O)(=O)N1CCC(C(=O)Nc2ccc(Cl)cc2)CC1 ?
Gli-Sufu block: -7; NR2F2 inh: -4; GalR3 antag: -3; aDG glyco up: 8.6*; Env fusion inh: 4; aDG conf: 2
